An excerpt weighted towards active compounds, which were near 12% of everything screened.
BAZ2B block: qHTS Assay for Inhibitors of BAZ2B. Bromodomain adjacent to zinc finger domain protein 2B (Homo sapiens), Q9UIF8. 4.4% of 360,000 active. AlphaScreen BAZ2B-H3K14Ac peptide displacement. Potency, µM (highest dose often 114 µM), for the others: top-dose activity change, negative = inhibition, actives largely listed as inhibitors; also: % is scaled to controls: 0 for no effect and ±100 for the full control effect; nearly all actives have a fitted effect of over 60% in size
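Protein-peptide AlphaScreen: BAZ2B 50 nM, b-H3K14Ac 50 nM, 1x PBS pH 7.4 + 0.01% Tween-20. Preincubation 30 min RT; cpd 30 min RT (top 110 uM); beads 20 min RT, light-protected.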
TDP1 inh: qHTS Assay for Inhibitors of Tyrosyl-DNA Phosphodiesterase (TDP1) | Tyrosyl-DNA phosphodiesterase 1 (Homo sapiens), Q9NUW8 | recombinant TDP1, AlphaScreen DNA substrate cleavage | Potency, µM (titrated, usually from 130 µM), without a hit: at the top dose activity change, negative = inhibition, most hits filed as inhibitors | 0.28% of 350,000 active; also: % is scaled to controls: 0 for no effect and ±100 for the full control effect; nearly all actives have a fitted effect of over 40% in size
Target sequence (Q9NUW8 whole entry, looked up): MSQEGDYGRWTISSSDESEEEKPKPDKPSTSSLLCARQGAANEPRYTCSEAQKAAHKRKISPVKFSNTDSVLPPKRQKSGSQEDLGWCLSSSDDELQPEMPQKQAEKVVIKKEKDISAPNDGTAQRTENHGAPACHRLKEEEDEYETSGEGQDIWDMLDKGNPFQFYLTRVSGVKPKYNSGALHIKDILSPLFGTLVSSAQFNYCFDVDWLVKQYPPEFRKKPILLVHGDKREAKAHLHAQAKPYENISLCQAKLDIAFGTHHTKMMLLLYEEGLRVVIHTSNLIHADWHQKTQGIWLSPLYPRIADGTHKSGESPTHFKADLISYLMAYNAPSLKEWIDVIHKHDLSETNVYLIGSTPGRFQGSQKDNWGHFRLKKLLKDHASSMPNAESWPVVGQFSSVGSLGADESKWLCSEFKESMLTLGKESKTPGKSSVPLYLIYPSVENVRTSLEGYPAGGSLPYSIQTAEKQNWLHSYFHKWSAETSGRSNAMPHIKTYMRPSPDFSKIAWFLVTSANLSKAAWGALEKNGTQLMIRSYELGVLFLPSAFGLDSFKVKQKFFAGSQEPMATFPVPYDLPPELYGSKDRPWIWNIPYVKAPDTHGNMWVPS
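E. coli-derived human Tdp1, 1 nM final. Cpd preinc 15 min RT; substrate 15 nM final, 5 min RT; AS bead mix 10 ug/ml final, 10 min RT. Signal loss = tyrosine-FITC cleavage. No-enzyme wells = max signal.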
G9a inh: qHTS Assay for Inhibitors of Histone Lysine Methyltransferase G9a. G9a H3K9 monomethylation, AlphaScreen, 2 h. Potency, µM (top dose mostly 102 µM), for inactives: at the top dose activity, negative = inhibition, usual class: inhibitors. 8.8% of 350,000 active; also: % is scaled to controls: 0 for no effect and ±100 for the full control effect; nearly all actives have a fitted effect of over 75% in size
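AlphaScreen read-out: biotin-H3K9 peptide (500 nM) methylation by 20 nM enzyme with 20 uM SAM, 2 h at room temperature after 15 min compound preincubation; anti-monomethyl H3K9 antibody plus donor/acceptor beads, 10 min dark.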
Sfp inh: qHTS Assay for Inhibitors of Bacillus subtilis Sfp phosphopantetheinyl transferase (PPTase). Biochemical Sfp PPTase activity, qHTS. AID 1490, 2009. 3.5% of 310,000 active. Potency, µM, without a hit: largest response in the series, negative = inhibition, actives largely listed as inhibitors. 4'-phosphopantetheinyl transferase ffp (Bacillus subtilis), Q9F4F7;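 also: the enzyme is Sfp with the accession as filed and its product quenches rhodamine fluorescence; 0% = enzyme reaction without inhibitor and -100% = no enzyme wells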
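Fluorescence-quenching assay with 15 nM Sfp, 5 uM rhodamine-CoA and 12.5 uM BHQ-2-labelled ybbR peptide in pH 7.6 Hepes/MgCl2 buffer. Enzyme was pre-incubated with compound for 15 min at room temperature. Rate was taken from the 30-min fluorescence change (525/598 nm).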
HP1b binding inh: HTS for Inhibitors of HP1-beta Chromodomain Interactions with Methylated Histone Tails. Chromobox protein homolog 1 (Homo sapiens), P83916. AlphaScreen HP1-beta / biotin-H3K9me3 peptide binding. Potency, µM (highest dose often 114 µM), inactives show at the top dose activity change, negative = inhibition, most hits filed as inhibitors. 0.56% of 390,000 active. AID 540317, 2011; also: nearly all actives have a fitted effect of over 70% in size
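HP1-beta protein (50 nM final) preincubated 30 min at room temperature with biotinylated H3(1-18)K9me3 peptide (50 nM) in PBS pH 7.4, 0.01% Tween-20, then compound added for 30 min. AlphaScreen streptavidin donor/nickel chelate acceptor beads (10 ug/mL final), 30 min dark, luminescence read.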
JMJD2A Tudor inh: qHTS Assay for Inhibitors of JMJD2A-Tudor Domain. Lysine-specific demethylase 4A (Homo sapiens), O75164. AlphaScreen JMJD2A-Tudor / H3K4me3 peptide binding. Potency, µM (top dose mostly 114 µM), for inactives: at the top dose activity change, negative = inhibition, hits mostly inhibitors. 4.4% of 390,000 active; also: % is scaled to controls: 0 for no effect and ±100 for the full control effect; nearly all actives have a fitted effect of over 50% in size
Starred values were filed as active, the others as inactive; ? = inconclusive; · = not tested or not shown; ! = repeats disagree; [ ] = another dose, or the depositor's remark. Calls follow the shape of the dose curve; as a rule, active = well fitted curve in the direction sought with a large enough effect; inconclusive = small, poorly fitted or top-dose-only effect, or another doubt; inactive = no such curve, though single readings can be large; an effect the other way counts as inactive or inconclusive. Potency is read from the fitted curve at half-maximal effect.

SMILES | BAZ2B block | TDP1 inh | G9a inh | Sfp inh | HP1b binding inh | JMJD2A Tudor inh
CCCN(CC(=O)Nc1ccc(C(N)=O)cc1)CC(=O)Nc1ccc(Cl)cc1Cl | -4.0% | 2.6% | 22.4%[59 µM] | -2.0% | 17.3% | 2.1%
O=C(NNc1ccccn1)C(=O)NNS(=O)(=O)c1ccc(F)cc1 | 39.8µM* | 11.8% | 37.6% | 5.6% | 18.7% | -29.3%
CCOc1cccc(C(=O)Nc2nnc(-c3ccco3)s2)c1 | ? | 5.8% | 56.2µM* | -10.0% | 53.2% | -16.0%
COc1cc(OC)c(OC)cc1CN1CCN(Cc2ccco2)CC1 | 79.4µM* | · | 35.5µM* | -9.4% | -10.8% | 22.4µM*
CSc1ccc(/C=N/NC(=O)CN2CCN(Cc3ccc(C)cc3)CC2)cc1 | 9.2% | 2.7% | 9.6% | 14.6% | 27.2% | -6.4%
N#CCCN1CCN(C(=S)c2ccc(-c3ccc(Cl)cc3)o2)CC1 | 39.8µM* | 4.8% | ? | 20µM* | ? | 44.7µM*
CC1Cn2c(C(=O)NCc3cccc(Br)c3)cc3cccc(c32)S1 (stereo not given) | 12.5% | -8.5% | 28.7%[59 µM] | · | 75.6% | 34.1%
O=C1NCCC/C1=N\Nc1ccc(Br)cc1 | -3.6% | 1.2% | 50.1µM* | 16.4% | -15.9% | ?
Cc1cccc(NC(c2ccc(O)cc2)c2ccc3ccc(C)nc3c2O)n1 (stereo not given) | ? | 0.5% | 4.47µM* | ? | ? | 44.7µM*
CC(=O)c1ccc(N2CCN(CC3CCCCC3)CC2)cc1 | ? | · | 50.1µM* | -25.9% | ? | 35.5µM*
Cc1nc(N)sc1-c1csc(NCc2ccccc2)n1 | 31.6µM* | 3.1% | 10µM* | 39.8µM* | -48.7% | ?
N#Cc1ccc(C(=O)NC2=NCCS2)cc1 | ? | · | 39.8µM* | 16.3% | 22.7% | -6.4%
NS(=O)(=O)c1ccc(CCNC(=O)COC(=O)/C=C/c2cc(Br)ccc2F)cc1 | · | -3.4% | · | · | 11.4% | -32.9%
CC(C)(C)OC(=O)[C@H](CCCCN)NC(=O)c1nc[nH]c1C(=O)N[C@@H](CCCCN)C(=O)OC(C)(C)C | · | 0.3% | · | · | 46.4% | 50.1µM*
COC(=O)c1[nH]c2ccccc2c1NS(=O)(=O)c1ccc(F)c(C)c1 | -3.0% | 3.2% | ? | 2.3% | 14.8% | -12.6%
CCCCC[C@H](O)/C=C/[C@H]1OC(=O)C[C@H](O)[C@@H]1C/C=C\CCCC(=O)O | · | 8.7% | · | -14.8% | · | ·
O=C(Nc1ccccc1)c1ccc(-c2ccccc2Cl)o1 | -3.5% | -7.9% | 50.1µM* | 10.9% | 24.6% | 8.5%
CC(NNC(=S)N1CCN(c2ccccn2)CC1)c1nccc2ccccc12 (stereo not given) | · | · | · | · | 25.1µM* | 20µM*
Brc1cccc(OCCCNC2CCCC2)c1 | ? | · | 15.8µM* | -5.2% | 16.5% | 15.8µM*
C=CCOC(=O)C(C(=O)CC)C(NC(=O)OC)c1ccc(F)cc1 (stereo not given) | · | 1.6%[21 µM] | · | -2.2% | · | ·
COc1cccc(C(=O)CN2CCN(S(=O)(=O)c3ccc(Cl)cc3)CC2)c1 | -16.6% | 8.8% | 10µM* | · | 40.2% | -15.9%
O=C(Nc1cccc(Cl)c1)c1cccnn1 | 2.2% | · | 19.2% | 2.6% | 37.4%[57 µM] | -10.7%
Cc1ccc(NC(=O)COC(=O)c2sccc2C)cc1S(=O)(=O)N1CCOCC1 | 0.7% | -2.7% | 50.1µM* | 20.1% | 43.2% | -10.5%
CCOc1ccc(C2/C(=C(\O)c3ccc4c(c3)OCCO4)C(=O)C(=O)N2CCN2CCOCC2)cc1OCC (stereo not given) | -25.4% | 3.6% | ? | 24.9% | 43.1% | -10.1%
COCc1nc2c([nH]1)c(=O)n(C)c(=O)n2CC(C)C | 7.9% | 7.1%[56.1 µM] | 15.5%[59 µM] | 1.1% | 21.2% | -7.9%
O=[N+]([O-])c1ccccc1/C=C/CN1CCCCC1 | -2.4% | -1.0% | -10.4%[59 µM] | 3.5% | 28.9% | 0.6%

Bioassay records: PubChem BioAssay, National Center for Advancing Translational Sciences (NCATS)
